Laboratory results from PubChem BioAssay (NCATS).
Inconclusive results are not listed. Calls of active or inactive are those of the source. Unless noted, calls follow the shape of the full dose curve.

Columns and labels:
[1] = Inducers of the Endoplasmic Reticulum Stress Response (ERSR) in human glioma: Validation (AID 504836; active = well fitted curve in the direction sought with a large enough effect)
How it was run: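 ERSR induction read as luciferase luminescence (Bright-Glo, 10 min at room temperature) in stably transfected human U87-MG glioma cells exposed to compounds for 16 h, using GRP78 as sensor.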

[2] = qHTS for Inhibitors of the Functional Ribonucleoprotein Complex (vRNP) of Lassa (LASV) Arenavirus: LASV Primary Screen - GLuc reporter signal (AID 1347082; calls by dose curve; tested in HEK293 reporter line; also: series mostly up to about 57 µM; nearly all actives have a fitted effect of over 60% in size)
[3] = qHTS for Inhibitors of the Functional Ribonucleoprotein Complex (vRNP) of Lassa (LASV) Arenavirus: Viability assay - alamar blue signal for LASV Primary Screen (AID 1347083; calls by dose curve; tested in HEK293 reporter line; also: series mostly up to about 57 µM; nearly all actives have a fitted effect of over 80% in size)
[4] = qHTS for Inhibitors of the Functional Ribonucleoprotein Complex (vRNP) of Lymphocytic Choriomeningitis Arenaviruses (LCMV): Viability assay - alamar blue signal for LCMV Primary Screen (AID 1347085; calls by dose curve; tested in HEK293 reporter line; also: series mostly up to about 57 µM; nearly all actives have a fitted effect of over 80% in size)
[5] = biological target: Nucleoprotein (Lymphocytic choriomeningitis virus (strain Armstrong)) (UniProt P09992); assay: qHTS for Inhibitors of the Functional Ribonucleoprotein Complex (vRNP) of Lymphocytic Choriomeningitis Arenaviruses (LCMV): LCMV Primary Screen - GLuc reporter signal (AID 1347086); also: series mostly up to about 57 µM; nearly all actives have a fitted effect of over 70% in size

Measured: Potency

Sequence of Nucleoprotein (Lymphocytic choriomeningitis virus (strain Armstrong)) (P09992 whole entry, looked up): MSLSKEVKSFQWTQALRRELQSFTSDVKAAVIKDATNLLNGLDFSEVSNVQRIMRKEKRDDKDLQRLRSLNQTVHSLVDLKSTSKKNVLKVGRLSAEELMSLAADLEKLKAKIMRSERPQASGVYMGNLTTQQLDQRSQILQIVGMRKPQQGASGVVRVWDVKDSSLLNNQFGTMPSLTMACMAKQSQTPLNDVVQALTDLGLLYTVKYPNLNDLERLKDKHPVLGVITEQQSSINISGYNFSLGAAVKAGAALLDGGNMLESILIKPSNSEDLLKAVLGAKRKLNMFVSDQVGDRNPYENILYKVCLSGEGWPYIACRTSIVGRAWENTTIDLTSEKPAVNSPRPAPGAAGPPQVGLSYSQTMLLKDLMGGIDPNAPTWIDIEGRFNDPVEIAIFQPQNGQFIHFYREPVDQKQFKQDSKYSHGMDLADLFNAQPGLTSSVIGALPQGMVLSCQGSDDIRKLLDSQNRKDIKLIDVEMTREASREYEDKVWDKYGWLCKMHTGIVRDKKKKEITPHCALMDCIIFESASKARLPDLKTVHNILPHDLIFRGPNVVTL

O=c1[nH]c(=S)[nH]c(-c2ccccc2)c1Cc1c(O)ccc2ccccc12
inactive: all assays above

CN(CC[C@@H](Oc1ccc(C(F)(F)F)cc1)c1ccccc1)CC(=O)O
inactive: all assays above

CCCCCCCCCCC(C)(C)C(=O)Nc1c(OC)cc(OC)cc1OC
inactive: all assays above

CN1C2CCCC1CC(NC(=O)c1nn(C)c3ccccc13)C2 (stereo not given)
inactive: all assays above

CN(C)CCCO[C@@H]1[C@H]2OC(C)(C)O[C@H]2O[C@@H]1[C@H](O)CO
inactive: all assays above

C#CC(N)CCC(=O)O (stereo not given)
inactive: all assays above

CC(COc1ccc(/C=C/c2ccccc2)cc1)[N+](C)(C)C (stereo not given)
inactive: all assays above

N[C@@H](CCC(=O)N[C@H](CSN=O)C(=O)NCC(=O)O)C(=O)O
inactive: all assays above

Nc1nc(Cl)nc2c1ncn2[C@@H]1O[C@H](CO)[C@@H](O)[C@H]1O
inactive: all assays above

CO/S(=N\S(=O)(=O)c1ccc(Cl)cc1)c1ccc([N+](=O)[O-])cc1 (stereo not given)
inactive: all assays above

COc1cc2nc(N3CCN(C(=O)OCc4ccccc4)C(C(=O)NC(C)(C)C)C3)nc(N)c2cc1OC (stereo not given)
inactive: all assays above

CCCC1(C)C(C#N)(C#N)C1(C#N)C#N
inactive: all assays above

C[C@H]1CC2C3CCC4=CC(=O)C=C[C@]4(C)[C@@]3(Cl)[C@@H](O)C[C@]2(C)[C@@]1(O)C(=O)CO (stereo not given in full)
inactive: all assays above

Clc1ccc(N2CCN(Cc3cc4ccccn4n3)CC2)cc1
inactive: all assays above

CCc1ccc2c(-c3cccc(Cl)c3)nc(=O)n(CC)c2n1
inactive: all assays above

Nc1nc2c(cnn2CCc2ccccc2)c2nc(-c3ccco3)nn12
inactive: all assays above

c1ccc2c(c1)CCC[C@H]2Nc1nc2ccccc2[nH]1
inactive: all assays above

O=C1/C(=C/c2ccsc2)CC/C1=C\c1cccs1
inactive: all assays above

CCc1c(C(=O)NCCc2ccc(N3CCCCC3)cc2)[nH]c2ccc(Cl)cc12
inactive: all assays above

CC(C)[C@@H]1CC[C@@H](C)C[C@@H]1P(=O)(c1ccccc1)c1ccccc1
inactive: all assays above

CC(N)(Cc1ccc(O)cc1)C(=O)O (stereo not given)
inactive: all assays above

NC[C@@H]1O[C@H](c2ccccc2)Cc2c1ccc(O)c2O
inactive: all assays above

N[C@H](C(=O)O)[C@H](Cc1ccccc1)C(=O)O
inactive: all assays above

NC(=S)NCCC[C@H](N)C(=O)O
inactive: all assays above

O=[N+]([O-])c1ccc(CSc2ncnc3c2ncn3[C@@H]2O[C@H](CO)[C@@H](O)[C@H]2O)cc1
inactive: all assays above

Fc1cccc(/C=N/N=C/c2cccc(F)c2)c1
inactive: all assays above

CNC(=O)[C@H]1O[C@@H](n2cnc3c(NCc4ccc(N)cc4)ncnc32)[C@H](O)[C@@H]1O
inactive: all assays above

NC[C@H]1O[C@@H](n2cnc3c(N)ncnc32)[C@H](O)[C@@H]1O
inactive: all assays above

CN1CCc2cc(Cl)c(O)cc2[C@@H](c2ccccc2)C1
inactive: all assays above

COc1ccc(CCn2nnnc2C2(c3ccc(C)cc3)CC2)cc1
inactive: all assays above

CN1Cc2sccc2C(c2ccc(O)c(O)c2)C1 (stereo not given)
inactive: all assays above

Nc1ncnc2c1c(I)cn2[C@@H]1C[C@H](N)[C@@H](O)[C@H]1O
inactive: all assays above

COC(=O)C1=CO[C@@H](O)[C@@H]2C(CO)=CC[C@H]12
inactive: all assays above

O=C(O)CCC/C=C\C[C@@H]1[C@@H](/C=C/[C@H](O)C2Cc3ccccc3C2)[C@@H](F)C[C@@H]1O
inactive: all assays above

C=C1C[C@@]23CC[C@H]4[C@@](C)(CCC[C@@]4(C)C(=O)O)[C@@H]2CC[C@]1(O)C3
inactive: all assays above
